# Assay outcomes from PubChem.
# Only some compounds are listed: those with a hit (about 2.3% of all), similar ones and a draw of the others.
# MEKK2wt PB1 HTS: raises or lowers MEK5 binding to wildtype human MEKK2 PB1 domain; Q9Y2U5; bead flow cytometry, Alexa488-MEK5 binding to MEKK2 WT; actives lie on both sides; binding response (% of control), % at 10 µM; 290,000 compounds, 1.1% hits; AID 1531; in the data active means binding response below about 67% or above about 130%
# UBC13 inh: human UBC13 polyubiquitination inhibition. UBC13 polyubiquitin chain formation, TR-FRET. inhibition, % at 20 µM. 330,000 compounds, 0.47% hits. AID 485273; in the data active means inhibition above about 45%, passing the limit was not always enough
# Target sequence (P61088 whole entry, looked up): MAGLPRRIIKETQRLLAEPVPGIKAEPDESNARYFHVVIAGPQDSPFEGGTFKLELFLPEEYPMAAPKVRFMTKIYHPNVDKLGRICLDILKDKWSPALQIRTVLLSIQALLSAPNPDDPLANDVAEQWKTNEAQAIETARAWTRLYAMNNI
# MEKK2mut PB1 HTS: signal of MEK5 binding to mutant human MEKK2 PB1 domain. bead flow cytometry, Alexa488-MEK5 binding to MEKK2 mutant. 290,000 compounds, 0.35% hits. AID 1530. percent response, % at 10 µM; in the data active means percent response above about 24%, passing the limit was not always enough
# MEKK3 PB1 HTS: raises or lowers MEK5 binding to the human MEKK3 PB1 domain. Q99759. 290,000 compounds, 1.4% hits. AID 1529. binding response (% of control), % at 10 µM. bead-based flow cytometry, Alexa488-MEK5 binding to MEKK3; actives lie on both sides; 0 = blocked by unlabeled MEK5, 100 = vehicle;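 active means binding response more than 3 SD above or below the average of its plate-row segment, actives on both sides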;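 further: Alexa488 bead fluorescence after subtracting the streptavidin-only scavenger bead signal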
# A number is an active result; 0 = inactive; - = no result shown; [ ] = remark or other dose.
SMILES,MEKK2wt PB1 HTS,UBC13 inh,MEKK2mut PB1 HTS,MEKK3 PB1 HTS
N#CC1(C#N)C(c2ccccc2)OC23CCCCCC2C1(C#N)C(=N)O3 (configuration not stated),0,0,0,0
Cn1c(NC(=O)C[n+]2cc(-c3ccc(Cl)cc3)n3c2CCC3)cc(=O)n(C)c1=O,0,0,0,0
Cc1ccn2c(C=O)c(-c3ccc(F)cc3)c(C=O)c2c1,-3.0,0,0,0
O=S(=O)(Cc1ccccc1)N1CCc2ccccc21,-,0,74.0,0
Cn1ncc(Br)c1NC(=O)Nc1ccccc1,0,0,0,0
CCn1c(C)c(C)c2cc(C(=O)NCCCN3CCCCCC3)ccc21,136.0,0,0,0
C=CCc1ccc(OCCCCNC2CCCC2)c(OC)c1,0,0,0,0
CN1CCN(C(=O)c2ccc3c(c2)N(C)C(=O)/C(=C/c2cccc(Cl)c2)S3)CC1,137,0,0,0
CC1CCN(Cc2ccc(-c3nnn(CC(=O)Nc4ccccc4Cl)n3)cc2)CC1,0,0,0,0
CCn1nc(C)cc1C(=O)N1CCCC(CCC(=O)NCc2ccccc2F)C1 (configuration not stated),0,0,0,0
COc1cc(CN2CCN(c3cccc(C)c3C)CC2)cc([N+](=O)[O-])c1O,212.0,0,242.0,0
COc1cccc(/C=C2\SC(=S)N(C(C(=O)O)c3ccccc3)C2=O)c1OC (configuration not stated),-4.0,0,0,0
O=S(=O)(c1ccccc1)c1nnn2c1nc(NC1CCN(Cc3ccccc3)CC1)c1ccccc12,146.0,0,32.0,0
C(=N\Nc1nc2ccccc2[nH]1)/c1c[nH]c2ccccc12,155.0,0,0,0
CCN(CC)S(=O)(=O)c1cc(C(=O)O)c(Cl)cc1Cl,0,0,0,0
CCN1CCCC1CNC(=O)c1ccc2c(c1)NC(=O)/C(=C\c1ccc(OC)c(OC)c1)S2 (configuration not stated),153.0[inhibitor],0,25.0,0
Cc1ccc(NC(=O)CSc2nnc(-c3cccs3)o2)cc1S(=O)(=O)N(C)C,0,0,0,0
Cc1cc(C)c(OCC(O)CN2CCN(c3ccccn3)CC2)c(C)c1 (configuration not stated),-8.0,0,0,0
CCN(CC)CCn1c(NCc2ccco2)nc2ccccc21,0,0,0,0
Cc1cc(=O)oc2cc(OC(C)C(=O)Nc3ccc(N4CCCCC4)cc3)ccc12 (configuration not stated),-1.0,0,0,0
CCOC(=O)C1CCN(C(=O)Nc2ccc(OC(F)(F)F)cc2)CC1,0,0,0,0
CCC(=O)Nc1nc(-c2ccc3c(c2)CC(C)N3S(C)(=O)=O)cs1 (configuration not stated),-1.0,0,0,0
CCC(=O)NC(c1cccs1)c1cc([N+](=O)[O-])c2cccnc2c1O (configuration not stated),0,0,0,128
O=C(Nc1nc(-c2ccccc2)c(-c2ccccc2)s1)c1ccc(S(=O)(=O)N2CCCC2)cc1,-,0,-,-
CCn1c(C)c(C)c2cc(C(=O)NCCN3CCCCCC3)ccc21,145.0,0,0,0
SMILES,MEKK2wt PB1 HTS,UBC13 inh,MEKK2mut PB1 HTS,MEKK3 PB1 HTS
Cc1ccc(NC(=S)N(CCCN2CCCC2)Cc2cccn2Cc2ccc(Cl)cc2)cc1C,228.0,0,74.0,0
O=C(Cc1ccc(Br)cc1)N1CCOCC1,0,0,0,0
O=C(NNC(=O)c1cccnc1SCc1cccc([N+](=O)[O-])c1)c1ccccn1,0,0,0,134.0
Cc1[nH]c2ccc(C(=O)NCCCN3CCCCCC3)cc2c1C,173.0,0,27.0,0
C(=N\NC1=Nc2cccc3cccc1c23)/c1cccnc1,11.0,0,0,0
CCOc1ccc(C(=O)NCC(=O)OCCN2C(=O)c3ccccc3C2=O)cc1OCC,-,0,-,-
COc1cccc(CN2CC(C(=O)NCCC3=CCCCC3)CCC2=O)c1 (configuration not stated),0,0,0,0
CC(C)NC(=O)COC(=O)C1CSC2(c3ccc(Br)cc3)CCC(=O)N12 (configuration not stated),0,0,0,0
CCOc1ccc(CN(C)CC(O)COC(c2ccc(OC)cc2)c2ccc(OC)cc2)cc1 (configuration not stated),180.0,0,35.0,0
S=C(Nc1cc(Cl)cc(Cl)c1)NC1CCN(Cc2ccccc2)CC1,135.0,0,0,0
COc1ccc(N2CC(NC(=O)N3CCN(C(=O)c4ccco4)CC3)CC2=O)cc1OC (configuration not stated),-,0,-,-
Cc1ccc(S(=O)(=O)NC(=O)Nc2ccc(C)cn2)cc1,0,0,0,0
CC(C)Nc1ccc(Nc2ccnc3cc4ccccc4cc23)cc1,208,0,80,0
COC(=O)N/N=C/c1c(C)c(C(=O)c2ccc(F)cc2)n2ccccc12,0,0,0,0
CN(C)CCCN(C(=O)c1cc2cc([N+](=O)[O-])ccc2s1)c1nc2cc3c(cc2s1)OCCO3,-,73.4,-,-
O=C(O)COc1ccccc1/C=N/NC(=O)c1ccc(F)cc1,0,0,0,0
NC(=O)CC(NC(=O)c1cccc(Br)c1)c1ccc(N2CCC(Br)CC2)c([N+](=O)[O-])c1 (configuration not stated),0,0,0,0
O=c1oc2ccccc2nc1/C=C(\O)c1ccccc1,0,0,0,0
O=C(COC(=O)C1=NN(c2ccccc2)C(=O)CC1)NCc1ccccc1Cl,-,0,-,-
CCCCCCc1cc2cc(-c3nnc(-c4ccccc4OC)o3)c(=O)oc2cc1O,0,0,0,0
COc1ccccc1CNC(=O)COC(=O)Cn1cnc2ccccc21,0,0,0,0
COc1ccccc1OCCCCn1ncc2ccc(OC)c(OC)c2c1=O,0,0,0,0
COCCCNC(=O)c1ccc2c3c(onc13)-c1ccccc1C2=O,0,0,0,0
C#CCOCCOCCOCCNc1nc(N2CCN(C(=O)[C@H](CCC(=O)O)n3cc(CN)nn3)CC2)nc(N2CCN(C(=O)[C@H](CCCN=C(N)N)n3cc(C(N)[C@@H](C)CC)nn3)CC2)n1 (some centres not stated),-,0,-,-
COC(=O)C/C=N/N=C1/NC(=O)/C(=C/C(=O)O)S1,1.0,0,0,0
SMILES,MEKK2wt PB1 HTS,UBC13 inh,MEKK2mut PB1 HTS,MEKK3 PB1 HTS
CCOc1ccc(-n2cnc3sc(C)c(C)c3c2=O)cc1,0,0,0,0
CCC1CCCCN1CCCNC(=O)CS(=O)(=O)Cc1nc(-c2cccc(OC)c2)oc1C (configuration not stated),140.0,0,0,0
O=C(CCC(=O)N1CCN(c2ccc(C(F)(F)F)cn2)CC1)c1cccs1,-,0,-,-
CC1(C)OC(=O)C(=Cc2ccc(-c3ccc(S(N)(=O)=O)cc3)o2)C(=O)O1,2.0[inhibitor],0,0,2.0[inhibitor]
N=C1S/C(=C\c2cccc3ccccc23)C(=O)N1c1ccc(F)cc1,0,0,0,144.0
Cc1sc(NC(=O)CSc2nnc(C(C)C)n2C)c(C#N)c1C,0,0,0,0
CCCCCOC(=O)Cn1c(=O)oc2ccccc21,0,0,0,0
Cc1ccc([N+](=O)[O-])c(OCCCN2CCC(Cc3ccccc3)CC2)c1,143.0,-,0,0
